Test results from PubChem BioAssay.
For part of these data: Entries with a potency or affinity are not part of this list. Active and inactive are the calls of the source. Unless noted, no rule for the calls is given here.

How the values were obtained:
[1] = antimalarial activity against Dd2 strain (AID 2302;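 active = growth inhibition above 50% at the single 2 µM test dose, taken to imply half-maximal potency below 2 µM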;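 also: 0% = DMSO untreated growth and 100% = chloroquine plus artemisinin killed control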); settings: P. falciparum Dd2 in RBCs, LDH growth readout, 72 h; at 2 µM; stronger effect = higher value
[2] = HepG2 cytotoxicity, primary screen, cytotoxicity control for P. falciparum antimalarial project, cell-based, ATP luminescence (AID 2303;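 active = inhibition above 50%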;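 also: 0% = DMSO wells and 100% = digitonin-killed cells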); settings: HepG2 viability, 24-48 h, at 10 µM, stronger effect = higher value
[3] = target: L-lactate dehydrogenase (Plasmodium falciparum (isolate CDC / Honduras)) (UniProt Q27743); experiment: PfLDH activity inhibition – cell lysate, 3D7 strain, counter-screen for P. falciparum growth inhibition project (AID 2304);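 also: 0% = vehicle and 100% = reference inhibitor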; settings: P. falciparum 3D7 crude extract, LDH APAD/NBT absorbance; at 2 µM; stronger effect = higher value
[4] = inhibition of 3D7 malaria parasite growth – strain 3D7 (AID 2306);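 also: 0% = DMSO wells and 100% = chloroquine plus artemisinin control wells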; settings: P. falciparum 3D7 erythrocytic growth, LDH absorbance, 72 h; at 2 µM; stronger effect = higher value
[5] = target: Calcium-dependent protein kinase 1 (Plasmodium falciparum (isolate 3D7)) (UniProt P62344); experiment: PfCDPK1 kinase inhibitors, biochemical, TCAMS library (AID 1159585; cut-off not given, nearly all actives have IC50 up to about 0.98 µM;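 also: inhibitors leave more ATP so luminescence rises with inhibition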); settings: recombinant PfCDPK1, Kinase-Glo ATP depletion luminescence
[6] = target: Plasmodium falciparum protein kinase 6 (PK6, PF3D7_1337100) (UniProt Q8IDW1); experiment: PfPK6 kinase inhibitors, biochemical, TCAMS library (AID 1159586); settings: recombinant PfPK6, Kinase-Glo ATP depletion luminescence
[7] = target: Protein kinase 7 (PK7), Plasmodium falciparum 3D7 (PF3D7_0213400) (UniProt Q7YTF7); experiment: inhibition of Plasmodium PK7 catalytic activity – biochemical, TCAMS antimalarial set, Kinase-Glo luminescence (AID 1159587); settings: recombinant PfPK7, Kinase-Glo ATP depletion luminescence
[8] = target: Calcium-dependent protein kinase 4 (Plasmodium falciparum (isolate 3D7)) (UniProt Q8IBS5); experiment: PfCDPK4 kinase inhibitors, biochemical, TCAMS library (AID 1159588; cut-off not given, nearly all actives have IC50 up to about 0.91 µM); settings: recombinant PfCDPK4, Kinase-Glo ATP depletion luminescence
Chain of Calcium-dependent protein kinase 4 (Plasmodium falciparum (isolate 3D7)) (Q8IBS5 whole entry, looked up): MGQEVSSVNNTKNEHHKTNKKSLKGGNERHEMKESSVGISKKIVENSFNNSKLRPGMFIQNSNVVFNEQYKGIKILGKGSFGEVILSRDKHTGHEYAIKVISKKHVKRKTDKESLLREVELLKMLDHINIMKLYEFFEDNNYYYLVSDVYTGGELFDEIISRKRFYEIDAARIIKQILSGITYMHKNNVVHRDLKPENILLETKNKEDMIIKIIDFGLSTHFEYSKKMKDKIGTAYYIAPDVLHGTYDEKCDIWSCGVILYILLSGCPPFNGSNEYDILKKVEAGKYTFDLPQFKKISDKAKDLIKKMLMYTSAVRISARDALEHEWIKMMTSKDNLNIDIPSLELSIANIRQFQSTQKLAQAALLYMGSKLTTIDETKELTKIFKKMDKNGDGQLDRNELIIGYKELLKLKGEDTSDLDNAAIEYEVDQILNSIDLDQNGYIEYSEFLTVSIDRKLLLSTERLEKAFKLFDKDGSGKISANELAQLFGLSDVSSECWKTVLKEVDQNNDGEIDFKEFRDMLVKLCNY

Chain of L-lactate dehydrogenase (Plasmodium falciparum (isolate CDC / Honduras)) (Q27743 whole entry, looked up): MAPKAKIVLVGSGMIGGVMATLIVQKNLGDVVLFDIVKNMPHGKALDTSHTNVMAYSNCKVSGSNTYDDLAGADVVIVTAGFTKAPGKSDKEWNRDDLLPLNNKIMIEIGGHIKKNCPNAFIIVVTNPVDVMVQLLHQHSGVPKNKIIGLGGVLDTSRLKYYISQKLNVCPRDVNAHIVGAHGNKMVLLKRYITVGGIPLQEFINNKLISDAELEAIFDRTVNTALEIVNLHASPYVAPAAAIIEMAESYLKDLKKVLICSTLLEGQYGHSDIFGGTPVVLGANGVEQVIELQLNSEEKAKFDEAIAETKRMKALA
Chain of Calcium-dependent protein kinase 1 (Plasmodium falciparum (isolate 3D7)) (P62344 whole entry, looked up): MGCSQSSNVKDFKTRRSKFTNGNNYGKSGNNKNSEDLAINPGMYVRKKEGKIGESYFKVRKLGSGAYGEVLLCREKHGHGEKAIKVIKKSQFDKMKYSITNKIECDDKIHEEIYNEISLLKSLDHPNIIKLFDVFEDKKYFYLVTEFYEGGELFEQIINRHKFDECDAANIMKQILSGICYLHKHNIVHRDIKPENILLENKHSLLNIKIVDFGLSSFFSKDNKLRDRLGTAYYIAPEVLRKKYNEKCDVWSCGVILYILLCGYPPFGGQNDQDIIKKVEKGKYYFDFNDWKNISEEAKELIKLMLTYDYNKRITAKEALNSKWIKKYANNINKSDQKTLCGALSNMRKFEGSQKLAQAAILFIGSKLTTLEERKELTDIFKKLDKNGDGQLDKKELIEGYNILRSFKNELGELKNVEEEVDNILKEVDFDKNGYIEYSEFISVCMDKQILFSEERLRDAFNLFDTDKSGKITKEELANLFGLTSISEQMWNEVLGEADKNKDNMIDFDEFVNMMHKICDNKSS
Chain of Protein kinase 7 (PK7), Plasmodium falciparum 3D7 (PF3D7_0213400) (Q7YTF7 1-343): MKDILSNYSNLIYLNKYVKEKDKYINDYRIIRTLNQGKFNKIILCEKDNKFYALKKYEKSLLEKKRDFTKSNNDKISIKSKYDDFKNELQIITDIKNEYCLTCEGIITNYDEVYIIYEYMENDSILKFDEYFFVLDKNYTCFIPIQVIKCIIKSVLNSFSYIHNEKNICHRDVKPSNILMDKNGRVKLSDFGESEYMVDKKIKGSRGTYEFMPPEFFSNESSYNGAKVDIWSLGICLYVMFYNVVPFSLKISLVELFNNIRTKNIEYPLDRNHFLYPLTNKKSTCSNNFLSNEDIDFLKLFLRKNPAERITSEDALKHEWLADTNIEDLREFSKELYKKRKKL
Chain of Plasmodium falciparum protein kinase 6 (PK6, PF3D7_1337100) (Q8IDW1 1-305): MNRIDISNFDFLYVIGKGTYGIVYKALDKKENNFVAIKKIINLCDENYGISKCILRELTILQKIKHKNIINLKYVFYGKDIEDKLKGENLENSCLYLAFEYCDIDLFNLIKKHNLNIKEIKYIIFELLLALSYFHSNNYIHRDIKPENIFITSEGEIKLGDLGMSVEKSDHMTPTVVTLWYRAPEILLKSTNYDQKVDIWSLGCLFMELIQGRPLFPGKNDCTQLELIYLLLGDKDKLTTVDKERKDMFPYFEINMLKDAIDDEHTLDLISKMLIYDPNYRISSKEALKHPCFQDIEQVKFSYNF

CC(C)(C)NCCN(Cc1ccc(-c2ccc(C(F)(F)F)cc2)cc1)C(=O)Cn1c(CCc2cccc(F)c2F)nc(=O)c2c1CCC2
active: growth inhibition [4] 95%
inactive: growth inhibition [1] 48% | inhibition [2] 6% | inhibition [3] 6% | outcome [5] | outcome [6] | outcome [7] | outcome [8]

CN(C)Cc1c(O)ccc2oc(Cc3ccccc3)cc12
inactive: inhibition [2] 0% | inhibition [3] 0% | outcome [5] | outcome [6] | outcome [7] | outcome [8]
active: growth inhibition [1] 94% | growth inhibition [4] 99%

CC(CNC(=O)[C@H]1CNCCN1C(=O)CCCc1ccccc1)c1ccccc1 (some centres not stated)
active: growth inhibition [4] 94%
inactive: growth inhibition [1] 1% | inhibition [2] 12% | inhibition [3] 3% | outcome [5] | outcome [6] | outcome [7] | outcome [8]

Nc1c(Cl)cc(C(O)CNCCCCCOCCCc2ccc(O)c3ncccc23)cc1Cl (configuration not stated)
inactive: growth inhibition [1] 12% | inhibition [3] -4% | outcome [5] | outcome [6] | outcome [7] | outcome [8]
active: inhibition [2] 65% | growth inhibition [4] 90%

Cc1cccc2[nH]c(-c3ccc(-c4ccc(NC(=O)Nc5ccc(Cl)cc5)cc4)cc3)nc12
active: growth inhibition [1] 100% | inhibition [2] 52% | growth inhibition [4] 101%
inactive: inhibition [3] -5% | outcome [5] | outcome [6] | outcome [7] | outcome [8]

NC(=O)c1ccc(NCC(=O)Nc2cccc(-c3cccc(-c4nc5ccc(F)cc5[nH]4)c3)c2)cc1
active: growth inhibition [4] 97%
inactive: growth inhibition [1] 32% | inhibition [2] 15% | inhibition [3] -3% | outcome [5] | outcome [6] | outcome [7] | outcome [8]

CCN(CC)CCON=Cc1cc(C)c2[nH]c3ccc(OCc4ccccc4)cc3c2c1C
active: growth inhibition [4] 98%
inactive: growth inhibition [1] 29% | inhibition [2] 29% | inhibition [3] 1% | outcome [5] | outcome [6] | outcome [7] | outcome [8]

CCN(CC)c1nc(N)c2c(N)nc3c(c2c1C#N)C(=O)CN3Cc1ccccc1
active: growth inhibition [1] 96% | growth inhibition [4] 96%
inactive: inhibition [2] 26% | inhibition [3] -3% | outcome [5] | outcome [6] | outcome [7] | outcome [8]

COc1cccc(NC(=O)Cn2c(C)c(C(=O)C(F)(F)F)c3ccccc32)c1
active: growth inhibition [1] 94% | growth inhibition [4] 97%
inactive: inhibition [2] 2% | inhibition [3] -5% | outcome [5] | outcome [6] | outcome [7] | outcome [8]

O=C(O[C@H]1CN[C@H](C#Cc2cc3ncnc(Nc4ccc5c(ccn5S(=O)(=O)c5cccs5)c4)c3s2)C1)N1CCOCC1
active: growth inhibition [4] 85%
inactive: growth inhibition [1] 48% | inhibition [2] -4% | inhibition [3] -1% | outcome [5] | outcome [6] | outcome [7] | outcome [8]

COc1ccc(C2C(C(=O)OC3CCCCC3)=C(C)NC3=C2C(=O)CCC3)cc1Br (configuration not stated)
inactive: inhibition [2] 7% | inhibition [3] -7% | outcome [5] | outcome [6] | outcome [7] | outcome [8]
active: growth inhibition [1] 94% | growth inhibition [4] 95%

c1ccc(COc2ccc(Nc3ncnc4cnc(-c5ccc(CNc6cccnc6)o5)cc34)cc2)cc1
active: growth inhibition [4] 96%
inactive: growth inhibition [1] 19% | inhibition [2] 2% | inhibition [3] 3% | outcome [5] | outcome [6] | outcome [7] | outcome [8]

Cc1cccc(-c2cccc(CNc3nc(NCCc4ccc(O)cc4)nc(N4CCNCC4)n3)c2)c1
active: inhibition [2] 50% | growth inhibition [4] 84%
inactive: growth inhibition [1] -3% | inhibition [3] 0% | outcome [5] | outcome [6] | outcome [7] | outcome [8]

CCCCOC(=O)[C@H](CCC)NC(=O)c1ccc(NS(=O)(=O)c2ccc3nc(N)[nH]c(=O)c3c2)cc1
active: inhibition [2] 66% | growth inhibition [4] 99%
inactive: growth inhibition [1] 3% | inhibition [3] -1% | outcome [5] | outcome [6] | outcome [7] | outcome [8]

Cc1ccccc1Cc1cccc(/N=C(\N)Nc2ccc(Cl)cc2)n1
active: growth inhibition [1] 56% | growth inhibition [4] 91%
inactive: inhibition [2] 48% | inhibition [3] -7% | outcome [5] | outcome [6] | outcome [7] | outcome [8]

CN(C)C(=O)CC(=O)NCc1cccc(Cl)c1
active: growth inhibition [4] 99%
inactive: growth inhibition [1] 3% | inhibition [2] 4% | inhibition [3] 3% | outcome [5] | outcome [6] | outcome [7] | outcome [8]

COc1ccc(CNC2CCN(C)CC2)cc1-c1ccc(S(=O)(=O)NCCN2CCCC2)s1
inactive: growth inhibition [1] 1% | inhibition [2] 2% | inhibition [3] -2% | outcome [5] | outcome [6] | outcome [7] | outcome [8]
active: growth inhibition [4] 90%

CS(=O)(=O)Nc1cccc(-c2cnc3[nH]cc(-c4ccc(C(=O)O)c(F)c4)c3c2)c1
inactive: inhibition [2] 27% | inhibition [3] 5% | outcome [5] | outcome [6] | outcome [7] | outcome [8]
active: growth inhibition [1] 76% | growth inhibition [4] 99%

Oc1ccc(CCNc2nc(NCc3cccc(-c4cc(C(F)(F)F)ccc4Cl)c3)nc(N3CCNCC3)n2)cc1
inactive: growth inhibition [1] 8% | inhibition [2] 33% | inhibition [3] 0% | outcome [5] | outcome [6] | outcome [7] | outcome [8]
active: growth inhibition [4] 90%

c1ccc(COc2ccc(Nc3ncnc4cnc(-c5ccc(CN6CCCCC6)o5)cc34)cc2)cc1
active: growth inhibition [4] 90%
inactive: growth inhibition [1] 13% | inhibition [2] -14% | inhibition [3] -5% | outcome [5] | outcome [6] | outcome [7] | outcome [8]

COc1cc2c(cc1OC)C(C(=O)Nc1cc(OC)c(OC)c(OC)c1)C(c1ccc(SC)cc1)N(C)C2=O (configuration not stated)
inactive: inhibition [2] 14% | inhibition [3] 2% | outcome [5] | outcome [6] | outcome [7] | outcome [8]
active: growth inhibition [1] 64% | growth inhibition [4] 97%

Cn1nc(C(=O)N2CCC(c3[nH]ncc3Cc3ccccc3)CC2)c2ccccc2c1=O
inactive: inhibition [2] 5% | inhibition [3] -2% | outcome [5] | outcome [6] | outcome [7] | outcome [8]
active: growth inhibition [1] 95% | growth inhibition [4] 95%

CC(C)(CNC(=O)[C@@H]1CCCN(CCOc2ccc(F)c(F)c2)C1)c1nc(-c2ccc(Cl)c(O)c2)c(-c2ccncc2)[nH]1
inactive: inhibition [3] -1% | outcome [5] | outcome [6] | outcome [7] | outcome [8]
active: growth inhibition [1] 77% | inhibition [2] 72% | growth inhibition [4] 101%

CN1CCC(NCc2ccc(-c3ccc(S(=O)(=O)NCc4ccccc4)c(F)c3)cc2)CC1
inactive: inhibition [3] -3% | outcome [5] | outcome [6] | outcome [7] | outcome [8]
active: growth inhibition [1] 89% | inhibition [2] 53% | growth inhibition [4] 99%

O=C1[C@H]2C(c3ccc(Cl)c(Cl)c3)N3CC(OCc4ccccc4)CC3(C(=O)O)[C@H]2C(=O)N1c1ccc(Br)cc1 (some centres not stated)
active: growth inhibition [1] 86% | growth inhibition [4] 104%
inactive: inhibition [2] 14% | inhibition [3] 2% | outcome [5] | outcome [6] | outcome [7] | outcome [8]

CCN(CC)C(=NCCCCCCN=C(/N=C(/N)Nc1ccc(Br)cc1)N(CC)CC)/N=C(/N)Nc1ccc(Br)cc1
active: growth inhibition [1] 95% | growth inhibition [4] 96%
inactive: inhibition [2] -7% | inhibition [3] -5% | outcome [5] | outcome [6] | outcome [7] | outcome [8]

COc1cc2nc(N(C)Cc3cc4c(Cl)cccc4s3)nc(N)c2cc1OC
active: growth inhibition [4] 90%
inactive: growth inhibition [1] 27% | inhibition [2] 32% | inhibition [3] 4% | outcome [5] | outcome [6] | outcome [7] | outcome [8]

CCc1c(C(=O)NC2CCC(N3CCC(c4ccccc4C)CC3)CC2)[nH]c2ccc(Br)cc12 (configuration not stated)
active: growth inhibition [1] 99% | inhibition [2] 81% | growth inhibition [4] 101%
inactive: inhibition [3] -5% | outcome [5] | outcome [6] | outcome [7] | outcome [8]

CCCCCCN1CCCN(Cc2cccc(NC(=O)c3cc4ccccc4s3)c2)CC1
active: growth inhibition [1] 53% | growth inhibition [4] 88%
inactive: inhibition [2] 31% | inhibition [3] 6% | outcome [5] | outcome [6] | outcome [7] | outcome [8]

O=C(C=Cc1ccc(Cl)c(Cl)c1)NCCCCCN1CCC(CCCNS(=O)(=O)c2ccc(F)cc2)CC1
active: inhibition [2] 52% | growth inhibition [4] 93%
inactive: growth inhibition [1] 20% | inhibition [3] 4% | outcome [5] | outcome [6] | outcome [7] | outcome [8]

O=C(NCCc1ccccc1)N(Cc1ccccc1-c1cccc(CNCc2ccc3c(c2)OCO3)c1)C1CCN(Cc2ccccc2)CC1
inactive: inhibition [2] 29% | inhibition [3] 5% | outcome [5] | outcome [6] | outcome [7] | outcome [8]
active: growth inhibition [1] 77% | growth inhibition [4] 93%

O=C(Nc1cccc(CN2CCCN(Cc3ccc(O)cc3)CC2)c1)c1ccc2ccccc2c1
active: growth inhibition [1] 78% | growth inhibition [4] 101%
inactive: inhibition [2] 20% | inhibition [3] 1% | outcome [5] | outcome [6] | outcome [7] | outcome [8]

FC(F)(F)c1ccc(Nc2nnnc3ccccc23)cc1
active: growth inhibition [1] 82% | growth inhibition [4] 90%
inactive: inhibition [2] 3% | inhibition [3] -6% | outcome [5] | outcome [6] | outcome [7] | outcome [8]

O=C(Nc1ccc(N2CCNCC2)cc1)c1ccn2ncc(-c3cccc(Cl)c3)c2n1
inactive: inhibition [3] -2% | outcome [5] | outcome [6] | outcome [7] | outcome [8]
active: growth inhibition [1] 53% | inhibition [2] 79% | growth inhibition [4] 96%

Cc1cc(N2CCCC2)nc(Nc2ccc(NC(=O)C3CCCC3)cc2)n1
active: growth inhibition [1] 81% | growth inhibition [4] 102%
inactive: inhibition [2] 27% | inhibition [3] 1% | outcome [5] | outcome [6] | outcome [7] | outcome [8]

COc1ccc2nc(N)nc(C)c2c1
inactive: growth inhibition [1] 1% | inhibition [2] 5% | inhibition [3] 5% | outcome [5] | outcome [6] | outcome [7] | outcome [8]
active: growth inhibition [4] 90%

C=CC[C@H](C[C@H](O)[C@H](Cc1ccccc1)NC(=O)c1nn(-c2ccccc2)nc1C)C(=O)NC1CCCCC1
active: growth inhibition [4] 94%
inactive: growth inhibition [1] 3% | inhibition [2] 6% | inhibition [3] 5% | outcome [5] | outcome [6] | outcome [7] | outcome [8]

COc1ccc(CNCc2ccc(-c3ccc(-c4nc5ccc(C(F)(F)F)cc5[nH]4)s3)cc2)cc1
active: growth inhibition [1] 98% | growth inhibition [4] 100%
inactive: inhibition [2] 38% | inhibition [3] -1% | outcome [5] | outcome [6] | outcome [7] | outcome [8]

CCC(C)c1ccc(-n2c(Nc3ccccc3)nc3cc(S(N)(=O)=O)ccc32)cc1 (configuration not stated)
inactive: growth inhibition [1] 28% | inhibition [2] 0% | inhibition [3] 4% | outcome [5] | outcome [6] | outcome [7] | outcome [8]
active: growth inhibition [4] 88%
